High-throughput results from PubChem.
Sampled rows, rich in hits. Any-hit rate of the full collection: about 3.6%.
LGR2 antag: inhibitors of bursicon-induced Drosophila LGR2 receptor cAMP signaling; HEK293 LGR2, CRE-luciferase, bursicon-stimulated, 4 h; inhibition, % at 9.99 µM; 380,000 tested, 0.35% active;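 active means drop in luminescence signal, shown as inhibition above about 50% in the replicate tests, limit read from the data, passing the limit was not always enough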;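 further: agonist challenge used bursicon conditioned medium at about half maximal strength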
Peg3 promoter: Peg3 promoter activity inhibition. HeLa PEG-Prom luciferase reporter, luminescence, overnight. 360,000 tested, 1.7% active. inhibition, % at 20 µM. AID 588405;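 active means inhibition of at least 50% at 20 µM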
CF NFkB inh: blocks PAF-induced NF-kB reporter in cystic fibrosis cells; KKLEB NF-kB-GFP reporter, GFP fluorescence overnight; inhibition, % at 5 µM; 360,000 tested, 0.86% active; AID 588850;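 active means at least 50% inhibition at 5 µM, scaled per plate between neutral and stimulator controls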;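 further: PAF is a Pseudomonas aeruginosa culture filtrate used as stimulus; plate controls were PAF-stimulated DMSO wells for no effect and unstimulated DMSO wells for full effect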
Mdm2-MdmX inh: human Mdm2/MdmX binding inhibition | O15151+Q00987 | SaOS-2 split-luciferase Mdm2/MdmX complementation, luminescence | inhibition, % at 8 µM | 330,000 tested, 3% active;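 active means inhibition of at least 50% at 8 µM in the primary screen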
Target sequence (O15151 whole entry, looked up): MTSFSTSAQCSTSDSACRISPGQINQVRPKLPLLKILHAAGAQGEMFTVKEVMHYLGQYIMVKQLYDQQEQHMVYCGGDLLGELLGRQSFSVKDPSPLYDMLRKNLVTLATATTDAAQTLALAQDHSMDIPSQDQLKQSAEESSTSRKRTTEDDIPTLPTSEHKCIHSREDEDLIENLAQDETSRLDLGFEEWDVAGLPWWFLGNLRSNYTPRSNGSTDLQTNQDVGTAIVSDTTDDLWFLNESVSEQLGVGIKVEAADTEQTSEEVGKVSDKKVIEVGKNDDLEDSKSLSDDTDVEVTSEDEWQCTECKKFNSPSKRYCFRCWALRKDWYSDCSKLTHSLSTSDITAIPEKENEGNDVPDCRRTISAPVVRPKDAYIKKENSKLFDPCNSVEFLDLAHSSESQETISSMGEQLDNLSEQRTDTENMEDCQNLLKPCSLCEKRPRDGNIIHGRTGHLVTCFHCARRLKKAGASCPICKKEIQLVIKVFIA
Target sequence (Q00987 whole entry, looked up): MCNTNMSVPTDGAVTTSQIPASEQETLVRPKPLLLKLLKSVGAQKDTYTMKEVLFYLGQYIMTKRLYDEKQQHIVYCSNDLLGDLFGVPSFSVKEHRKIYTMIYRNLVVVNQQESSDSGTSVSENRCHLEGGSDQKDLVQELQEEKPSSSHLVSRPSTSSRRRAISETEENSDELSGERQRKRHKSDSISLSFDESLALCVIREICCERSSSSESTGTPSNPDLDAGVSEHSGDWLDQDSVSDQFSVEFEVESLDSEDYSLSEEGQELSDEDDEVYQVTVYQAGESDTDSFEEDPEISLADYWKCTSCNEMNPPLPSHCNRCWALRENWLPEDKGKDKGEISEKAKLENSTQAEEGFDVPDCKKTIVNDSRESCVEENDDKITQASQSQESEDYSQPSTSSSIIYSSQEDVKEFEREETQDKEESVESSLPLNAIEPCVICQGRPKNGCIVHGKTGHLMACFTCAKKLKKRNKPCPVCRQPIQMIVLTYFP
HSP90 refold inh: inhibitors of HSP90 luciferase refolding in rabbit reticulocyte lysate | AID 1789 | 290,000 tested, 0.91% active | luciferase refolding luminescence, 3 h | inhibition, % at 5.6 µM;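 active means inhibition above the screen-wide mean plus 3 SD, computed separately per campaign, cut at about 16% in these data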;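 further: 0% = DMSO wells and 100% = 60 µM geldanamycin wells; inhibitors lower the luminescence because luciferase stays unfolded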
KKLEB tox: CF airway cell cytotoxicity counter-screen. KKLEB CF airway cells viability, ATPlite luminescence, overnight; hits give low values; cells stimulated with P. aeruginosa culture filtrate. activity change (cytotoxicity), % at 5 µM. 360,000 tested, 0.36% active;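 active means corrected activity change at or below -50% at 5 µM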
Mdm2-MdmX conf: confirmation of human Mdm2/MdmX interaction inhibitors; shares compounds with Mdm2-MdmX inh; Mdm2-MdmX binding, luminescent assay; inhibition, % at 8 µM; 10,000 tested, 55% active; AID 489028; in the data active means inhibition above about 40%
FLuc counter: full-length luciferase inhibition in Mdm2/MdmX counter-screen; shares compounds with Mdm2-MdmX inh; SaOS-2 full-length luciferase counterscreen, luminescence; inhibition, % at 8 µM; 6,200 tested, 77% active;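 active means mean inhibition at 8 µM reaching about 37%, which flags the compound as non-specific, limit read from the data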;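 further: p53-null SaOS-2 cells with luciferase driven by a doxycycline-inducible promoter; compound on cells about two nights before reading with doxycycline added after day one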
Starred values were filed as active, the others as inactive.

Results for Cc1cccc(CN2CCC(CNC(=O)CSc3cc(=O)n(C)c4cc(Cl)ccc34)CC2)c1 ?
LGR2 antag: -12; Peg3 promoter: 15; CF NFkB inh: -16; Mdm2-MdmX inh: 65*; HSP90 refold inh: 0; KKLEB tox: -8; Mdm2-MdmX conf: 42*; FLuc counter: 67*

What do the screens show for `Cc1ccc(S(=O)(=O)c2c(C)nn(C(C)(C)C)c2OC(=O)c2ccc(Br)o2)cc1`?
LGR2 antag: 4; Peg3 promoter: 70*; CF NFkB inh: 13; Mdm2-MdmX inh: 89*; HSP90 refold inh: 2; KKLEB tox: 2; Mdm2-MdmX conf: 60*; FLuc counter: 29

What do the screens show for `c1cncc(C2Nc3ccccc3-c3nc4ccccc4n32)c1` (stereo not drawn)?
LGR2 antag: 12; Peg3 promoter: -22; CF NFkB inh: -22; Mdm2-MdmX inh: 53*; HSP90 refold inh: 5; KKLEB tox: -42; Mdm2-MdmX conf: 52*; FLuc counter: 64*

What do the screens show for `O=C(Nc1ccc(Br)cn1)c1cccc(-c2cc3ccccc3oc2=O)c1`?
LGR2 antag: -22; Peg3 promoter: -175; CF NFkB inh: -9; HSP90 refold inh: -1; KKLEB tox: -1

Results for COc1ccc(NC(=O)C(=O)N/N=C\c2ccc(CNC(=O)C(=O)Nc3ccc(C)c(C)c3)o2)c(OC)c1 ?
Mdm2-MdmX inh: 92*; HSP90 refold inh: -1; Mdm2-MdmX conf: 46*; FLuc counter: 95*

Results for CCCCCCSc1cccc(-c2nc3cc(C)ccn3c2NCc2ccccc2)c1 ?
LGR2 antag: -7; Peg3 promoter: -48; CF NFkB inh: 10; Mdm2-MdmX inh: 18; KKLEB tox: -16

How did CNC[C@@H]1Oc2ncc(C#Cc3ccc(F)cc3)cc2C(=O)N([C@H](C)CO)C[C@@H]1C do in these assays?
LGR2 antag: -24

What do the screens show for `C[C@@H]1CN([C@H](C)CO)S(=O)(=O)c2ccc(C#CC3CC3)cc2O[C@@H]1CN(C)Cc1ccc(F)cc1`?
LGR2 antag: 12

What do the screens show for `CC(C)OC(=O)c1cc2c(ccn2C)n1CC(=O)N(Cc1ccccc1)c1ccccc1`?
LGR2 antag: 22; Peg3 promoter: 21; CF NFkB inh: 1; Mdm2-MdmX inh: 86*; HSP90 refold inh: -2; KKLEB tox: 0; Mdm2-MdmX conf: 54*; FLuc counter: 65*

How did c1coc(CNc2nc(N3CCCCC3)nc3ccccc23)c1 do in these assays?
Peg3 promoter: 35; CF NFkB inh: -21; Mdm2-MdmX inh: 52*; HSP90 refold inh: 4; KKLEB tox: -8; Mdm2-MdmX conf: 4

Results for Cc1ccsc1-c1nc(C(N)=O)c2[nH]c(=O)n(-c3ccc(Cl)cc3)c2n1 ?
LGR2 antag: -17; Peg3 promoter: 76*; CF NFkB inh: 44; Mdm2-MdmX inh: 97*; HSP90 refold inh: -1; KKLEB tox: -45; Mdm2-MdmX conf: 12

Results for COc1cc(-c2noc(C)c2C#CCO)cc(OC)c1OC ?
LGR2 antag: 6; Peg3 promoter: 8; CF NFkB inh: -6; Mdm2-MdmX inh: 28; HSP90 refold inh: -5; KKLEB tox: -6

Results for COc1cc(OC)c2c(-c3cccc(-c4cccc(C)c4)c3)cc(=O)oc2c1 ?
LGR2 antag: 4; Peg3 promoter: 6; CF NFkB inh: 30; Mdm2-MdmX inh: 44; KKLEB tox: -7

What do the screens show for `COC(=O)C1=C(C)N(Cc2ccccc2)C(=NCCc2c[nH]c3ccccc23)N[C@H]1c1ccccc1`?
Peg3 promoter: 1; CF NFkB inh: 16; Mdm2-MdmX inh: 55*; KKLEB tox: -4; Mdm2-MdmX conf: 15

Results for COc1cc(C(=O)Nc2ccc3c(c2)CCN3C(C)=O)cc(OC)c1OC ?
LGR2 antag: -1; Peg3 promoter: -26; CF NFkB inh: 4; Mdm2-MdmX inh: 59*; HSP90 refold inh: -1; KKLEB tox: -3; Mdm2-MdmX conf: 59*; FLuc counter: 62*

What do the screens show for `CC[C@@H](C)[C@H](NC(=O)OC(C)(C)C)c1nnc(S(=O)(=O)Cc2cc(C)ccc2C)o1`?
Peg3 promoter: 105*; CF NFkB inh: 72*; Mdm2-MdmX inh: 82*; HSP90 refold inh: 1; KKLEB tox: -19; Mdm2-MdmX conf: 66*; FLuc counter: 3

How did CCOc1ccc2nc(SC3CC(=O)N(c4ccc(OC)cc4)C3=O)sc2c1 (stereo not drawn) do in these assays?
Peg3 promoter: -3; CF NFkB inh: -13; Mdm2-MdmX inh: 66*; HSP90 refold inh: -1; KKLEB tox: -7; Mdm2-MdmX conf: -28

Results for Cn1cc(C(=O)c2ccc(Cl)cc2Cl)cc1C(=O)N/N=C(\N)COc1ccc(F)cc1 ?
Peg3 promoter: 16; CF NFkB inh: 15; Mdm2-MdmX inh: 37; HSP90 refold inh: 3; KKLEB tox: -9

Results for CC(=O)n1cc(N(C(=O)CCl)c2ccc(Cl)cc2)c2ccccc21 ?
Peg3 promoter: 108*; CF NFkB inh: 98*; Mdm2-MdmX inh: 99*; HSP90 refold inh: 3; KKLEB tox: -94*; Mdm2-MdmX conf: 100*; FLuc counter: 8

Results for O=C(NCC1CC1)[C@@H]1[C@@H](CO)[C@@H]2Cn3c(ccc(-c4ccc(F)cc4)c3=O)[C@H]1N2 ?
LGR2 antag: 0

What do the screens show for `O=C(c1[nH]ncc1-c1ccccc1)C1CO1` (stereo not drawn)?
Peg3 promoter: 2; CF NFkB inh: -6; Mdm2-MdmX inh: 22; HSP90 refold inh: 4; KKLEB tox: -2

How did O=C(C[C@H]1C[C@H]2c3cc(NC(=O)Cc4ccncc4)ccc3O[C@H]2[C@H](CO)O1)NCc1ccccn1 do in these assays?
LGR2 antag: -13

Results for Cc1cccc(NS(=O)(=O)c2ccc(C)c(C(=O)OCC(=O)Nc3cc(C)on3)c2)c1 ?
Peg3 promoter: 27; CF NFkB inh: 9; Mdm2-MdmX inh: 88*; HSP90 refold inh: 0; KKLEB tox: -2; Mdm2-MdmX conf: 76*; FLuc counter: 32

Results for Cc1cccc(C)c1NC(=O)CN1CCC(Cc2ccccc2)CC1 ?
LGR2 antag: 7; Peg3 promoter: 17; CF NFkB inh: 13; KKLEB tox: -6

How did CCC(=O)N1[C@@H]2CN(S(=O)(=O)c3ccc(F)cc3)c3ccccc3[C@@H]2[C@@H]1CO do in these assays?
LGR2 antag: -1

What do the screens show for `CCS(=O)(=O)Nc1ccc2c(c1)C(=O)N(C)[C@@H]1CC[C@H](CC(=O)OC)O[C@@H]1CO2`?
LGR2 antag: -1

How did O=C(Nc1ccc(O)c2c(=O)cc(-c3cccc(Cl)c3)oc12)c1ccccc1Cl do in these assays?
LGR2 antag: 8; Peg3 promoter: -12; CF NFkB inh: -4; Mdm2-MdmX inh: 91*; KKLEB tox: -17; Mdm2-MdmX conf: 2
